Positions count from the first letter of the chain named.
Assays:
Test in all cases: PBM; 200 nM protein, PBS
Details in all cases: dsDNA, one strand shown
HOXB9 [1] = biological target: HOXB9 (Homo sapiens, UniProt P17482 171-250, T197M)
HOXC9 [2] = biological target: HOXC9 (Homo sapiens, UniProt P31274 178-260, K195R)
HOXC10 [3] = biological target: HOXC10 (Homo sapiens, UniProt Q9NYD6 254-340)
ALX4 = ALX4 (Homo sapiens, UniProt Q9H161 200-286, Q225E)
HOXB9 [4] = biological target: HOXB9 (Homo sapiens, UniProt P17482 171-250)
Sequence of HOXB9 (Homo sapiens, UniProt P17482 171-250) (P17482 171-250): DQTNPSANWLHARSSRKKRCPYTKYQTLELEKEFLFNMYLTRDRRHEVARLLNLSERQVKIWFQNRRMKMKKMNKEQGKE

HOXC9 [5] = biological target: HOXC9 (Homo sapiens, UniProt P31274 178-260)
Sequence of HOXC9 (Homo sapiens, UniProt P31274 178-260) (P31274 178-260): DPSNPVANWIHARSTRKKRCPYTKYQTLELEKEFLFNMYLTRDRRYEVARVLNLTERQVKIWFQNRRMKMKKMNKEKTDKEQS

HOXD13 [6] = biological target: HOXD13 (Homo sapiens, UniProt P35453 263-343, T313R)
Sequence of HOXD13 (Homo sapiens, UniProt P35453 263-343, T313R) (P35453 263-343 T313R): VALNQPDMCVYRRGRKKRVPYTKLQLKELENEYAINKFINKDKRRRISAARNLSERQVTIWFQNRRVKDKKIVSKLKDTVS

HOXC9 [7] = biological target: HOXC9 (Homo sapiens, UniProt P31274 178-260, R193K)
Sequence of HOXC9 (Homo sapiens, UniProt P31274 178-260, R193K) (P31274 178-260 R193K): as the sequence (P31274 178-260) above, with R16K counted along it

HOXD13 [8] = biological target: HOXD13 (Homo sapiens, UniProt P35453 263-343)
Sequence of HOXD13 (Homo sapiens, UniProt P35453 263-343) (P35453 263-343): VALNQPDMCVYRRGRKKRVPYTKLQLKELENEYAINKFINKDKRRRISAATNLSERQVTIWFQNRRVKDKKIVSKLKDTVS

HOXC10 [9] = biological target: HOXC10 (Homo sapiens, UniProt Q9NYD6 254-340, K271E)
Sequence of HOXC10 (Homo sapiens, UniProt Q9NYD6 254-340, K271E) (Q9NYD6 254-340 K271E): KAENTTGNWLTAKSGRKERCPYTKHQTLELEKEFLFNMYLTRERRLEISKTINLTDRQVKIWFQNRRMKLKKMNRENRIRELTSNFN

HOXD13 [10] = biological target: HOXD13 (Homo sapiens, UniProt P35453 263-343, T313A)
Sequence of HOXD13 (Homo sapiens, UniProt P35453 263-343, T313A) (P35453 263-343 T313A): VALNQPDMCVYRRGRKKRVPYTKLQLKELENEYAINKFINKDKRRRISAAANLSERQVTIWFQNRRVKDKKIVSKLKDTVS

HOXB9 [11] = biological target: HOXB9 (Homo sapiens, UniProt P17482 171-250, R186Q)
Sequence of HOXB9 (Homo sapiens, UniProt P17482 171-250, R186Q) (P17482 171-250 R186Q): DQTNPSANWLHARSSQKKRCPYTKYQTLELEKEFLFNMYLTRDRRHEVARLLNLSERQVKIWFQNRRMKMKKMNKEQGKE

HOXC9 [12] = biological target: HOXC9 (Homo sapiens, UniProt P31274 178-260, R222W)
Sequence of HOXC9 (Homo sapiens, UniProt P31274 178-260, R222W) (P31274 178-260 R222W): as the sequence (P31274 178-260) above, with R45W counted along it

VENTX [13] = biological target: T1, VENTX (Homo sapiens, UniProt O95231 78-163, R121Q)
T1 sequence: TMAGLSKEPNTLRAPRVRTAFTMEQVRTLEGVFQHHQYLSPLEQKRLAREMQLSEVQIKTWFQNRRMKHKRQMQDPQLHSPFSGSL

VENTX [14] = biological target: T2, VENTX (Homo sapiens, UniProt O95231 78-163)
T2 sequence: T1 sequence with Q44R

HOXA4 [15] = biological target: HOXA4 (Homo sapiens, UniProt Q00056 201-287)
Sequence of HOXA4 (Homo sapiens, UniProt Q00056 201-287) (Q00056 201-287): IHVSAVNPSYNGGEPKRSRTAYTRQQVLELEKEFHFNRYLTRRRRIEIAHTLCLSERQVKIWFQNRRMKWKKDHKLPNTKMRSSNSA

HOXA4 [16] = biological target: HOXA4 (Homo sapiens, UniProt Q00056 201-287, W262R)
Sequence of HOXA4 (Homo sapiens, UniProt Q00056 201-287, W262R) (Q00056 201-287 W262R): as the sequence (Q00056 201-287) above, with W62R counted along it

HOXB6 [17] = biological target: HOXB6 (Homo sapiens, UniProt P17509 132-218, K202E)
Sequence of HOXB6 (Homo sapiens, UniProt P17509 132-218, K202E) (P17509 132-218 K202E): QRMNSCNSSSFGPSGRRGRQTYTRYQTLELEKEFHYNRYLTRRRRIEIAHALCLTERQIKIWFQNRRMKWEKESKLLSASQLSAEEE

HOXA4 [18] = biological target: HOXA4 (Homo sapiens, UniProt Q00056 201-287, R217L)
Sequence of HOXA4 (Homo sapiens, UniProt Q00056 201-287, R217L) (Q00056 201-287 R217L): as the sequence (Q00056 201-287) above, with R17L counted along it

HOXA4 [19] = biological target: HOXA4 (Homo sapiens, UniProt Q00056 201-287, W262F)
Sequence of HOXA4 (Homo sapiens, UniProt Q00056 201-287, W262F) (Q00056 201-287 W262F): as the sequence (Q00056 201-287) above, with W62F counted along it

HOXB6 [20] = biological target: HOXB6 (Homo sapiens, UniProt P17509 132-218)
Sequence of HOXB6 (Homo sapiens, UniProt P17509 132-218) (P17509 132-218): as the sequence (P17509 132-218 K202E) above, with E71K counted along it

VENTX [21] = biological target: T3, VENTX (Homo sapiens, UniProt O95231 78-163, Y115F)
T3 sequence: T1 sequence with Y38F, Q44R

VAX1 [22] = biological target: VAX1 (Homo sapiens, UniProt Q5SQQ9 86-172)
Sequence of VAX1 (Homo sapiens, UniProt Q5SQQ9 86-172) (Q5SQQ9 86-172): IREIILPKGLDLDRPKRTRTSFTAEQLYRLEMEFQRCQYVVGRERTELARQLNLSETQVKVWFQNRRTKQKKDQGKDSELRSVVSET

VAX1 [23] = biological target: VAX1 (Homo sapiens, UniProt Q5SQQ9 86-172, T142I)
Sequence of VAX1 (Homo sapiens, UniProt Q5SQQ9 86-172, T142I) (Q5SQQ9 86-172 T142I): as the sequence (Q5SQQ9 86-172) above, with T57I counted along it

VAX1 [24] = biological target: VAX1 (Homo sapiens, UniProt Q5SQQ9 86-172, K157R)
Sequence of VAX1 (Homo sapiens, UniProt Q5SQQ9 86-172, K157R) (Q5SQQ9 86-172 K157R): as the sequence (Q5SQQ9 86-172) above, with K72R counted along it

PRRX1 [25] = biological target: PRRX1 (Homo sapiens, UniProt P54821 80-166, F113S)
Sequence of PRRX1 (Homo sapiens, UniProt P54821 80-166, F113S) (P54821 80-166 F113S): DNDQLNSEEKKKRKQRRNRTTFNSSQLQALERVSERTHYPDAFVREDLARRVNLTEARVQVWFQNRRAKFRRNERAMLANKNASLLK

PRRX1 [26] = biological target: PRRX1 (Homo sapiens, UniProt P54821 80-166)
Sequence of PRRX1 (Homo sapiens, UniProt P54821 80-166) (P54821 80-166): as the sequence (P54821 80-166 F113S) above, with S34F counted along it

HOXA7 [27] = biological target: HOXA7 (Homo sapiens, UniProt P31268 116-202)
Sequence of HOXA7 (Homo sapiens, UniProt P31268 116-202) (P31268 116-202): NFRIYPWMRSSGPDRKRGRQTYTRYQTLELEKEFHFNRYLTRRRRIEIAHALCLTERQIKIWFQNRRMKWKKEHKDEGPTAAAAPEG

NKX2-6 = biological target: T4, NKX2-6 (Homo sapiens, UniProt A6NCS4 118-204)
T4 sequence: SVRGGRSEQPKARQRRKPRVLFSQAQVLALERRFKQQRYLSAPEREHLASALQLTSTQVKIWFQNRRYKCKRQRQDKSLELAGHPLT

HOXA7 [28] = biological target: HOXA7 (Homo sapiens, UniProt P31268 116-202, W177C)
Sequence of HOXA7 (Homo sapiens, UniProt P31268 116-202, W177C) (P31268 116-202 W177C): as the sequence (P31268 116-202) above, with W62C counted along it

CRX = CRX (Homo sapiens, UniProt O43186 26-111, R41L)
Sequence of CRX (O43186 26-111 R41L): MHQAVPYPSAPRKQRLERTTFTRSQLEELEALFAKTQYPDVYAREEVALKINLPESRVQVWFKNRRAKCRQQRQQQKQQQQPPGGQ

ALX1 [29] = biological target: ALX1 (Homo sapiens, UniProt Q15699 118-204, L144V)
Sequence of ALX1 (Homo sapiens, UniProt Q15699 118-204, L144V) (Q15699 118-204 L144V): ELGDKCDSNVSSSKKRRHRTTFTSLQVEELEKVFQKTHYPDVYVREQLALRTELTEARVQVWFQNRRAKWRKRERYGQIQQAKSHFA

ALX1 [30] = biological target: ALX1 (Homo sapiens, UniProt Q15699 118-204, L144R)
Sequence of ALX1 (Homo sapiens, UniProt Q15699 118-204, L144R) (Q15699 118-204 L144R): as the sequence (Q15699 118-204 L144V) above, with V27R counted along it

ALX1 [31] = biological target: ALX1 (Homo sapiens, UniProt Q15699 118-204)
Sequence of ALX1 (Homo sapiens, UniProt Q15699 118-204) (Q15699 118-204): as the sequence (Q15699 118-204 L144V) above, with V27L counted along it

Sequence of HOXC9 (Homo sapiens, UniProt P31274 178-260, K195R) (P31274 178-260 K195R): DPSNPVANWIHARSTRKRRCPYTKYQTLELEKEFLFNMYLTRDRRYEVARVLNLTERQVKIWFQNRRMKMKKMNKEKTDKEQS
Sequence of HOXB9 (Homo sapiens, UniProt P17482 171-250, T197M) (P17482 171-250 T197M): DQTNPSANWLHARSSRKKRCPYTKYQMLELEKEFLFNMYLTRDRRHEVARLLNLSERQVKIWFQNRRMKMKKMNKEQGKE
Sequence of HOXC10 (Homo sapiens, UniProt Q9NYD6 254-340) (Q9NYD6 254-340): as the sequence (Q9NYD6 254-340 K271E) above, with E18K counted along it
Sequence of ALX4 (Q9H161 200-286 Q225E): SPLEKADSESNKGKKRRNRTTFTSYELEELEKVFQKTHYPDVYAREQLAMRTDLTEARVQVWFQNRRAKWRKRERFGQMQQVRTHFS

## CAATAAAA
HOXB9 [1]
  binding signal: 10.1 upbm affinity estimate (log intensity, higher = more binding, comparable within an allelic series)
HOXC9 [2]
  binding signal: 13.2 upbm affinity estimate (log intensity, higher = more binding, comparable within an allelic series)
HOXC10 [3]
  binding signal: 12.9 upbm affinity estimate (log intensity, higher = more binding, comparable within an allelic series)
ALX4
  binding signal: 11.2 upbm affinity estimate (log intensity, higher = more binding, comparable within an allelic series)
HOXB9 [4]
  binding signal: 12.7 upbm affinity estimate (log intensity, higher = more binding, comparable within an allelic series)
HOXC9 [5]
  binding signal: 13.2 upbm affinity estimate (log intensity, higher = more binding, comparable within an allelic series)
HOXD13 [6]
  binding signal: 11.2 upbm affinity estimate (log intensity, higher = more binding, comparable within an allelic series)
HOXC9 [7]
  binding signal: 13.2 upbm affinity estimate (log intensity, higher = more binding, comparable within an allelic series)
HOXD13 [8]
  binding signal: 12.5 upbm affinity estimate (log intensity, higher = more binding, comparable within an allelic series)
HOXC10 [9]
  binding signal: 12.5 upbm affinity estimate (log intensity, higher = more binding, comparable within an allelic series)
HOXD13 [10]
  binding signal: 12.3 upbm affinity estimate (log intensity, higher = more binding, comparable within an allelic series)
HOXB9 [11]
  binding signal: 12.4 upbm affinity estimate (log intensity, higher = more binding, comparable within an allelic series)
HOXC9 [12]
  binding signal: 11.7 upbm affinity estimate (log intensity, higher = more binding, comparable within an allelic series)

## AGTTATCC
VENTX [13]
  binding signal: 9.65 upbm affinity estimate (log intensity, higher = more binding, comparable within an allelic series)
VENTX [14]
  binding signal: 10.1 upbm affinity estimate (log intensity, higher = more binding, comparable within an allelic series)
HOXA4 [15]
  binding signal: 11.1 upbm affinity estimate (log intensity, higher = more binding, comparable within an allelic series)

## GGGATCCC
HOXB9 [1]
  binding signal: 8.56 upbm affinity estimate (log intensity, higher = more binding, comparable within an allelic series)
HOXA4 [16]
  binding signal: 9.85 upbm affinity estimate (log intensity, higher = more binding, comparable within an allelic series)
HOXC9 [2]
  binding signal: 9.54 upbm affinity estimate (log intensity, higher = more binding, comparable within an allelic series)
HOXB6 [17]
  binding signal: 9.02 upbm affinity estimate (log intensity, higher = more binding, comparable within an allelic series)
HOXA4 [18]
  binding signal: 9.68 upbm affinity estimate (log intensity, higher = more binding, comparable within an allelic series)
HOXB9 [4]
  binding signal: 8.21 upbm affinity estimate (log intensity, higher = more binding, comparable within an allelic series)
HOXC9 [5]
  binding signal: 9.51 upbm affinity estimate (log intensity, higher = more binding, comparable within an allelic series)
HOXC9 [7]
  binding signal: 9.56 upbm affinity estimate (log intensity, higher = more binding, comparable within an allelic series)
HOXA4 [15]
  binding signal: 9.71 upbm affinity estimate (log intensity, higher = more binding, comparable within an allelic series)
HOXB9 [11]
  binding signal: 8.25 upbm affinity estimate (log intensity, higher = more binding, comparable within an allelic series)
HOXC9 [12]
  binding signal: 9.68 upbm affinity estimate (log intensity, higher = more binding, comparable within an allelic series)
HOXA4 [19]
  binding signal: 9.89 upbm affinity estimate (log intensity, higher = more binding, comparable within an allelic series)
HOXB6 [20]
  binding signal: 9.02 upbm affinity estimate (log intensity, higher = more binding, comparable within an allelic series)

## CGGGCGCA
VENTX [13]
  binding signal: 7.97 upbm affinity estimate (log intensity, higher = more binding, comparable within an allelic series)
VENTX [14]
  binding signal: 7.92 upbm affinity estimate (log intensity, higher = more binding, comparable within an allelic series)
VENTX [21]
  binding signal: 7.91 upbm affinity estimate (log intensity, higher = more binding, comparable within an allelic series)
VAX1 [22]
  binding signal: 6.81 upbm affinity estimate (log intensity, higher = more binding, comparable within an allelic series)
VAX1 [23]
  binding signal: 6.96 upbm affinity estimate (log intensity, higher = more binding, comparable within an allelic series)
VAX1 [24]
  binding signal: 6.94 upbm affinity estimate (log intensity, higher = more binding, comparable within an allelic series)

## CCGATTAC
VENTX [13]
  binding signal: 10.3 upbm affinity estimate (log intensity, higher = more binding, comparable within an allelic series)
PRRX1 [25]
  binding signal: 9.76 upbm affinity estimate (log intensity, higher = more binding, comparable within an allelic series)
VENTX [21]
  binding signal: 10.4 upbm affinity estimate (log intensity, higher = more binding, comparable within an allelic series)
PRRX1 [26]
  binding signal: 11.8 upbm affinity estimate (log intensity, higher = more binding, comparable within an allelic series)

## GCTATTAA
HOXB9 [1]
  binding signal: 10 upbm affinity estimate (log intensity, higher = more binding, comparable within an allelic series)
HOXC9 [2]
  binding signal: 12.7 upbm affinity estimate (log intensity, higher = more binding, comparable within an allelic series)
HOXA7 [27]
  binding signal: 11.4 upbm affinity estimate (log intensity, higher = more binding, comparable within an allelic series)
HOXB6 [17]
  binding signal: 9.98 upbm affinity estimate (log intensity, higher = more binding, comparable within an allelic series)
HOXB9 [4]
  binding signal: 12 upbm affinity estimate (log intensity, higher = more binding, comparable within an allelic series)
HOXC9 [5]
  binding signal: 12.8 upbm affinity estimate (log intensity, higher = more binding, comparable within an allelic series)
HOXD13 [6]
  binding signal: 10.7 upbm affinity estimate (log intensity, higher = more binding, comparable within an allelic series)
NKX2-6
  binding signal: 11.8 upbm affinity estimate (log intensity, higher = more binding, comparable within an allelic series)
HOXC9 [7]
  binding signal: 12.7 upbm affinity estimate (log intensity, higher = more binding, comparable within an allelic series)
HOXD13 [8]
  binding signal: 11.8 upbm affinity estimate (log intensity, higher = more binding, comparable within an allelic series)
HOXC10 [9]
  binding signal: 11.8 upbm affinity estimate (log intensity, higher = more binding, comparable within an allelic series)
HOXD13 [10]
  binding signal: 11.5 upbm affinity estimate (log intensity, higher = more binding, comparable within an allelic series)
HOXB9 [11]
  binding signal: 11.8 upbm affinity estimate (log intensity, higher = more binding, comparable within an allelic series)
HOXC9 [12]
  binding signal: 10.9 upbm affinity estimate (log intensity, higher = more binding, comparable within an allelic series)
HOXA7 [28]
  binding signal: 8.84 upbm affinity estimate (log intensity, higher = more binding, comparable within an allelic series)
HOXB6 [20]
  binding signal: 11.8 upbm affinity estimate (log intensity, higher = more binding, comparable within an allelic series)

## CCCGATTA
VENTX [13]
  binding signal: 10.4 upbm affinity estimate (log intensity, higher = more binding, comparable within an allelic series)
VENTX [21]
  binding signal: 10.6 upbm affinity estimate (log intensity, higher = more binding, comparable within an allelic series)

## CTAACGAG
VENTX [13]
  binding signal: 10.2 upbm affinity estimate (log intensity, higher = more binding, comparable within an allelic series)
HOXC9 [5]
  binding signal: 10.9 upbm affinity estimate (log intensity, higher = more binding, comparable within an allelic series)
HOXC9 [7]
  binding signal: 10.8 upbm affinity estimate (log intensity, higher = more binding, comparable within an allelic series)
HOXC9 [12]
  binding signal: 10.1 upbm affinity estimate (log intensity, higher = more binding, comparable within an allelic series)

## CCAGCTGC
VENTX [13]
  binding signal: 8.15 upbm affinity estimate (log intensity, higher = more binding, comparable within an allelic series)
VENTX [14]
  binding signal: 8.27 upbm affinity estimate (log intensity, higher = more binding, comparable within an allelic series)
VENTX [21]
  binding signal: 8.21 upbm affinity estimate (log intensity, higher = more binding, comparable within an allelic series)
VAX1 [22]
  binding signal: 7.42 upbm affinity estimate (log intensity, higher = more binding, comparable within an allelic series)
VAX1 [23]
  binding signal: 7.3 upbm affinity estimate (log intensity, higher = more binding, comparable within an allelic series)
VAX1 [24]
  binding signal: 7.2 upbm affinity estimate (log intensity, higher = more binding, comparable within an allelic series)

## CCGATTAG
VENTX [13]
  binding signal: 11.6 upbm affinity estimate (log intensity, higher = more binding, comparable within an allelic series)
VENTX [14]
  binding signal: 12.9 upbm affinity estimate (log intensity, higher = more binding, comparable within an allelic series)
VENTX [21]
  binding signal: 11.6 upbm affinity estimate (log intensity, higher = more binding, comparable within an allelic series)
CRX
  binding signal: 11.4 upbm affinity estimate (log intensity, higher = more binding, comparable within an allelic series)

## GGCGATTA
VENTX [13]
  binding signal: 11 upbm affinity estimate (log intensity, higher = more binding, comparable within an allelic series)
ALX1 [29]
  binding signal: 8.58 upbm affinity estimate (log intensity, higher = more binding, comparable within an allelic series)
ALX1 [30]
  binding signal: 8.54 upbm affinity estimate (log intensity, higher = more binding, comparable within an allelic series)
ALX1 [31]
  binding signal: 9.05 upbm affinity estimate (log intensity, higher = more binding, comparable within an allelic series)

Source: publication PMC11006913
